From PubChem BioAssay AID488890 (Southern Research Specialized Biocontainment Screening …, 2010)
About 1,300 (0.41%) of roughly 320,000 compounds were called active. Another 3% or so got no clear call; they are omitted. The rule behind the calls is not given here. A selection follows. Potency and affinity values are given separately.

Experiment: growth inhibition of non-replicating M. tuberculosis (AID 488890);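 note: plate controls were DMSO cells for no effect and high antibiotic wells for full effect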
Conditions: Mycobacterium tuberculosis non-replicating, at 25 µM, stronger effect = higher value

SMILES	inhibition
CC(C)c1ccc(C2/C(=C(/O)c3ccccc3)C(=O)C(=O)N2CCCN2CCOCC2)cc1 (centres undefined)	3.66%
Cc1ccc(S(=O)(=O)NC(CC(C)C)C(=O)Nc2ccncc2)cc1 (centres undefined)	0.09%
CCOc1ccc(OCC(=O)c2c(O)c3ccccc3oc2=O)cc1	29.5%
COc1ccc(OCC(=O)c2c(O)c3ccccc3oc2=O)cc1	23.3%
O=C(c1c(O)c2ccccc2oc1=O)C1CCC1	39%
CC(=N)c1c(O)c2ccccc2oc1=O	-3.72%
Cc1ccccc1-c1nnc(SCC(=O)NC2CCCC2)n1C	0.83%
C[C@H]1CN([C@@H](C)CO)C(=O)c2cc(NC(=O)C3CCCCC3)ccc2O[C@H]1CN(C)CC1CCCCC1	5.45%
CCc1ccc(CNC(=O)c2ccc(OC)c(OC3CCN(C(C)C)CC3)c2)nc1	2.53%
Cc1cccc(NC(=O)CCc2nnc3ccc(NCc4ccco4)nn23)n1	-10.9%
COc1ccc(-c2cnn3c4c(c(C)nc23)CCN4C(C)C)cc1OC	6.73%
CCOC(=O)Nc1ccc2c(c1)N(C(=O)CN)c1ccccc1CC2	22.7%
CCOC(=O)Nc1ccc2c(c1)Sc1ccccc1N2C(=O)CCN1CCOCC1	39.8%
CCOC(=O)Nc1ccc2c(c1)N(C(=O)CCN1CCOCC1)c1ccccc1S2	20.2%
CCOC(=O)Nc1ccc2c(c1)N(C(=O)CCN(C)C)c1ccccc1CC2	-1.89%
O=C(CN1CCCCCC1)Nc1cc(C(F)(F)F)ccc1Cl	1.63%
COc1ccc(CNC(=O)C(NC(C)=O)C(C)C)cc1OC (centres undefined)	-1.56%
COc1ccc([N+](=O)[O-])cc1N(CC(O)CN1C(=O)NC(C)(C)C1=O)S(=O)(=O)c1ccccc1 (centres undefined)	-14.2%
Cc1nnc(NC(=O)C2=COCCO2)s1	-3.76%
Cc1ccc(C(=O)NC2CCCC2)s1	56.2%
CCOc1ccc(C(=O)NC2CCCCCCC2)cc1	77.1%
Cc1c(Cl)cccc1NC(=O)c1ccc(OCC(=O)NCc2ccccc2)cc1	-7.76%
O=C(NC1CCCC1)c1ccc(Cl)s1	75.8%
CCC(=O)c1ccc(OCC(=O)OCC(=O)NC2CCCCCC2)cc1	20.5%

SMILES	inhibition
CCOC(=O)Nc1cccc(Cl)c1C	20.8%
CN(Cc1ccccc1)C(=O)COC(=O)c1cc(=O)c2ccccc2o1	-3.1%
COc1ccccc1C(=O)Nc1nc2cc3c(cc2s1)OCO3	-15.7%
O=C(Nc1cc(F)ccc1F)c1ccc(-n2cncn2)c([N+](=O)[O-])c1	3.94%
COc1ccc(NC(=O)C2CC(=O)n3ncnc3N2)cc1 (centres undefined)	-0.6%
COc1cc(-c2nc(-c3ccccc3)c(-c3cccs3)[nH]2)cc(OC)c1OC	-1.14%
Cc1ccc(C(=O)NC(C)c2ccc(S(N)(=O)=O)cc2)s1 (centres undefined)	-0.6%
CC(=O)Nc1ccc(NC(=O)CSc2nnc(CC(C)O)n2-c2ccccc2)cc1 (centres undefined)	-7.33%
O=C(CN1CCN(S(=O)(=O)c2ccc(F)cc2)CC1)Nc1ccc(Cl)cn1	37.8%
FC(F)(F)c1cccc(Cc2noc(CN3CCCC(CN4CCCC4)C3)n2)c1 (centres undefined)	51%
Cc1cccn2c(CNC3CCCc4ccccc43)c(C(=O)N3CCOCC3)nc12 (centres undefined)	21.9%
CCn1c(C)nc2cc(S(N)(=O)=O)ccc21	-15.1%
CC(C)c1onc(C(=O)NCc2ccccc2)c1[N+](=O)[O-]	44.9%
Cc1cc(C)n(-c2nc3ccccc3nc2N2CCC(C)CC2)n1	34%
CCCc1nc(C)cc(N2CCN(c3ccccc3)CC2)n1	-3.49%
Cc1cc(N2CCN(c3ccccc3)CC2)nc(N)n1	-1.71%
Cc1cc(Cl)nc(-n2nc(C)cc2C)n1	27.1%
COc1ccccc1OCc1ccc(C(=O)NCC2CCCO2)cc1 (centres undefined)	1.26%
Cc1cccc(N2CCN(C(=O)c3ccc(CS(=O)Cc4cccc(Cl)c4)o3)CC2)c1C (centres undefined)	28.5%
Cn1nc(C(=O)NCCN2CCOCC2)c2ccccc2c1=O	-5.46%
CC(=O)n1cc(C=C2C(=O)NC(=O)NC2=O)c2ccccc21	0%
CC(=O)O/C(=C\c1cn(C(C)=O)c2ccccc12)C(=O)O	-6.32%
Cc1ccc2c(c1)N(C)/C(=C/c1cccc[n+]1CCO)S2	6.55%
O=C(O)Cc1ccc(NS(=O)(=O)c2c(Cl)cccc2Cl)cc1	-11.9%

SMILES	inhibition
CC(C)(C)Nc1nc(N2CCCC2)nc(N2CCCC2)n1	59.5%
CCNc1nc(N2CCCC2)nc(N2CCCC2)n1	75.5%
CCOC(=O)[C@@H]1[C@H]2COc3cc(OC)ccc3[C@H]2N2C(=O)N(c3cccc(Cl)c3)C(=O)[C@]12C	1.05%
O=C(NCCCN1CCOCC1)c1c(O)c2ccccc2[nH]c1=O	-0.01%
COc1cc2[nH]c(=O)c(C(=O)NCCCN3CCOCC3)c(O)c2cc1OC	1.72%
CCc1ccc(C(=O)Nc2cc3c(cc2Cl)OCCCO3)cc1	42%
O=C(O)C1CCN(C(=O)CCN2C(=O)S/C(=C\c3ccccc3)C2=O)CC1	1.98%
CCCCn1c(=O)c(CCC(=O)OCC(=O)Nc2cc(Cl)ccc2OC)nc2ccccc21	-2.09%
COC(=O)[C@H](CCSC)NC(=O)NCCc1ccc(F)cc1	-16.4%
CCCCn1c(=O)c2ccccc2n2c(=S)[nH]nc12	-11.3%
CCCCCn1c(=O)c2ccccc2n2c(=S)[nH]nc12	-0.64%
Cc1ccccc1Sc1ncnc2onc(C)c12	5.13%
COc1ccc(Sc2ncnc3onc(C)c23)cc1	58.2%
Cc1ccc(Sc2ncnc3onc(C)c23)cc1	72.5%
COC(=O)c1ccccc1Sc1snnc1C	-5.51%
CN(C)S(=O)(=O)c1ccc(NC(=O)COC(=O)C2CC3CCCC(C2)C3=O)cc1 (centres undefined)	14.8%
COc1ccc(-n2c(O)c(C=NCCCn3ccnc3)c(=O)[nH]c2=O)cc1	-3.58%
Cc1cc(NC(=O)CN2CCN(c3ccccc3O)CC2)no1	3.86%
CCCCn1c(=O)c(C=Nc2cc([N+](=O)[O-])ccc2OC)c(O)n(CCCCl)c1=O	64%
CCCCN1CC(C(=O)NC2CCCCC2)CC1=O (centres undefined)	-9.76%
CCOc1ccc2oc(C(=O)OCC(=O)NCc3ccc(OC)cc3)c(C)c2c1	26.4%
Cc1nn(C2CCS(=O)(=O)C2)c(Cl)c1/C=C/C(=O)OCC(=O)Nc1ccc2c(c1)OCO2 (centres undefined)	3.18%
O=C(c1cnn2c(C(F)(F)F)cc(-c3ccccc3)nc12)N1CCCCC1c1cccnc1 (centres undefined)	22.6%
Nc1ccc(-c2nc3ncccc3o2)c(O)c1	8.78%

SMILES	inhibition
O=C1OC(Oc2ccccc2)(c2ccccc2)c2ccccc21 (centres undefined)	-1.31%
OC(CNCc1ccccc1F)COc1cccc2ccccc12 (centres undefined)	29.3%
OC(CNCCc1ccccc1)COc1ccc(OCC(O)CNCCc2ccccc2)cc1 (centres undefined)	59.6%
COc1ccc(CCNCC(O)COc2cccc(Br)c2)cc1 (centres undefined)	45.7%
COc1ccccc1COCC(O)CNCCc1ccc(C(F)(F)F)cc1 (centres undefined)	67.5%
O=c1c2ccccc2nc(/C=C/c2ccc(F)cc2)n1-c1ccccn1	-7.61%
Cc1ccnc(NC(=O)c2ccccc2NC(=O)c2ccccc2)c1	7.95%
OCCCn1c(CCNc2nc(-c3ccc(F)cc3)cs2)nc2cc(C(F)(F)F)ccc21	26.8%
c1ccc2cc(OCCOCCOc3ccc4ccccc4c3)ccc2c1	-3.69%
CN(C)CCOc1ccc2ccccc2c1	-16.7%
COC(C(=O)Nc1ccc(S(=O)(=O)Nc2ccc(F)cc2)cc1)c1ccccc1 (centres undefined)	30.9%
CCOc1ccc(C(C(=O)NCC2CCCO2)N(C(=O)c2snc(C(N)=O)c2N)c2cccc(F)c2)cc1 (centres undefined)	3.71%
O=C(NCCCNC(=O)c1cnccn1)c1ccc(Cl)c(Cl)c1	-0.84%
COc1ccc(CC(=O)NNC(=O)c2cnccn2)cc1	-6.37%
COc1ccc(CC(=O)NNC(=O)COc2ccc(Br)cc2C)cc1OC	-13.1%
O=C(NCCNC(=O)c1cnccn1)c1ccc(Cl)c(Cl)c1	5.99%
Cc1ccc(C(=O)NNC(=O)COc2ccc(Cl)cc2C)o1	-11.3%
CCc1ccc(OCC(=O)NCCN(C)C)c(Br)c1	5.23%
Cc1cc(Cl)ccc1OCC(=O)NNC(=O)c1cccnc1	-9.52%
COc1ccccc1OCC(=O)NNC(=O)c1cnccn1	3.6%
Cn1nc(C(=O)N2CCOCC2)c2ccccc2c1=O	-8.35%
O=C(COc1ccccc1-c1ccccc1)c1ccccc1	50.1%
COc1cc([C@@H]2CC=C(C(=O)O)[C@H](c3ccccc3)N2S(=O)(=O)c2ccc(C)cc2)cc(OC)c1OC	12.5%
CCN(CC)C(=O)[C@H]1CC(CC(=O)NCCCOC)C(=O)N2CCc3c([nH]c4ccccc34)[C@]12C (some centres undefined)	-1.9%

SMILES	inhibition
CC(=O)N1CCN(c2ccccc2NC(=O)COc2cc(C)ccc2C(C)C)CC1	34.3%
CCOc1ccc(NC(=O)CCCN2C(=O)C(c3ccccc3)Oc3cccnc32)cc1 (centres undefined)	3.12%
CC1(C)CC(=O)c2c(Cc3ccccc3)noc2C1	3.41%
CCN(CC)CCn1c2c(c(SCC(=O)NCc3ccccc3)nc1=O)CCC2	8.95%
Cc1ccc(S(=O)(=O)NCC(=O)NCC(=O)N(C)Cc2ccc3ccccc3c2)cc1C	31.9%
Cc1cc(Br)ccc1OCC(=O)NNC(=O)Cc1ccccc1	-15.6%
CCc1ccc(OCC(=O)NC(=S)Nc2ccc(F)cc2)c(Br)c1	9.95%
Cc1cc(Br)ccc1OCC(=O)NNC(=O)CCc1ccccc1	29%
O=C(COc1ccc(Cl)cc1Br)Nc1ccncc1	69.3%
CCCc1nc2oc3c(NCCOCCO)ncnc3c2c2c1COC(C)(C)C2	-8.1%
CCCN(CC(=O)Nc1ccc(F)c(F)c1F)CC(=O)Nc1c(C)n(C)n(-c2ccccc2)c1=O	37.8%
COc1ccccc1-n1nnnc1SCC(=O)NC1CCCCC1	2.38%
Cc1[nH]c(C)c(S(=O)(=O)Nc2cccc(Cl)c2C)c1C(=O)N1CCCC1	6.67%
Cc1ccsc1/C=N/NC(=O)CN1CCN(Cc2ccccc2)CC1	-0.88%
O=C(NCC1CCCO1)NC12CC3CC(CC(C3)C1)C2 (centres undefined)	-2.4%
Cc1cc(C)cc(OCC(=O)N/N=C/c2ccco2)c1	9.16%
CCOC(=O)N/N=C\c1ccc([N+](=O)[O-])o1	59.1%
COc1ccc(C(=O)NCC(=O)N/N=C/c2ccc(C)o2)cc1OC	24.5%
COC(=O)N/N=C/c1ccc([N+](=O)[O-])o1	70.7%
Cc1ccccc1OCC(=O)N/N=C/C=C/c1ccccc1	-6.11%
COc1ccc(C(=O)NCC(=O)N/N=C/c2ccco2)cc1OC	-11.6%
O=C(COc1ccccc1[N+](=O)[O-])N/N=C/C=C/c1ccco1	12.5%
CCCCCC(=O)N/N=C/c1ccc([N+](=O)[O-])o1	73.3%
